High-throughput results as filed in PubChem.
Shown are actives, neighbours in structure and some others; about 2.6% of the full set was active somewhere.
GALK inh: inhibitors of human galactokinase (GALK); P51570; recombinant GALK, Kinase-Glo ATP luminescence, 1 h; Potency, µM (series often up to 57.5 µM), without a hit: at the highest dose activity, negative = inhibition, most hits filed as inhibitors; 44,000 tested, under 10 active; AID 1347072;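 also: plate controls were full GALK reaction for no effect and reaction lacking GALK for full effect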
Target sequence (P51570 whole entry, looked up): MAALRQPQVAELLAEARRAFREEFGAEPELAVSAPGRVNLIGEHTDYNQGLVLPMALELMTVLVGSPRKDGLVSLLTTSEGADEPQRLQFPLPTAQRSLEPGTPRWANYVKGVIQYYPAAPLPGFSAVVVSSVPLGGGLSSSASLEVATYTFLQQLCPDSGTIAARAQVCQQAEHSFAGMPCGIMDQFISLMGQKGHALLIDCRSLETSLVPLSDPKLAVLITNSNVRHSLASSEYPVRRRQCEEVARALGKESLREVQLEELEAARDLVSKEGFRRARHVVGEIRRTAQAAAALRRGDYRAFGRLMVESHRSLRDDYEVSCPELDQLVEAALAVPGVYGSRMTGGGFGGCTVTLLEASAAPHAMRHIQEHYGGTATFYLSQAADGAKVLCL
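Luminescent ATP-depletion readout (Kinase-Glo Plus) after 1 h room-temperature incubation of human GALK (5 nM) with galactose 100 µM and ATP 35 µM, pH 8.0 HEPES/Mg2+ buffer; compounds tested in qHTS format.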
FH mod: Identification of activators of human fumarate hydratase by quantitative high-throughput screening; 0.22% of 54,000 active; FH coupled MDH/diaphorase resazurin fluorescence, 15 min; Potency, µM (titrated, usually from 79.9 µM), without a hit: at the highest dose activity change, negative = inhibition, most hits filed as inhibitors; Fumarate hydratase, mitochondrial (Homo sapiens), P07954; also: potency is read from the fitted curve at half-maximal effect; % is scaled to controls: 0 for no effect and ±100 for the full control effect; the screen sought activators but most active calls are inhibition curves; nearly all actives have a fitted effect of over 45% in size
GALC G270D up: raises human GALC G270D mutant activity in cells; 0.1% of 45,000 active; Potency, µM (doses to about 57.5 µM), hits mostly activators; 145M-Twi-hGALC-G270D cells (Twitcher mouse brain line with human GALC G270D), HMU-beta-Gal fluorescence, 48 h; AID 1159614; also: potency is read from the fitted curve at half-maximal effect; 0% is about no effect; nearly all actives have a fitted effect of over 65% in size
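Brain-derived Twitcher mouse 145M-Twi cells stably expressing human GALC-G270D or wild-type GALC, treated live, then residual GALC activity read by fluorescence of HMU-b-Gal substrate (0.1 mM final) in citrate-phosphate buffer pH 5.2 with sodium taurocholate. Signal increase indicates enhancement.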
TSG101-PTAP inh: inhibitors of HIV-1 PTAP binding to human TSG101, validation; AID 1347069; Fluorescence polarization, FITC-PTAP peptide/Tsg101, 20 min; Potency, µM (highest dose often 115 µM), hits mostly inhibitors; 44,000 tested, under 10 active; also: potency is read from the fitted curve at half-maximal effect; 0% is about no effect
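FITC-labeled PTAP peptide (50 nM final) binding to Tsg101 binding domain (10 uM final) read by fluorescence polarization after 20 min at r.t. in HEPES pH 7.5 buffer. Actives by CRC class, <25 µM.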
DRV1 agonist: GPR32 (DRV1) agonism, beta-arrestin recruitment | activation, % at 76.9 µM | O75388 | 2.5% of 48,000 active | AID 1346428 | CHO-K1 GPR32 beta-arrestin PathHunter luminescence, 90 min; zero percent set by DMSO-only wells;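 active = activation of at least 60% and not above a set upper limit, about 1 call in 100 departs from these limits; inconclusive = activation of 40% to 60%, or above that upper limit; inactive = activation under 40%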; also: 0% is about no effect
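Agonism was scored by beta-Gal fragment complementation (chemiluminescent read, 1 h detection at ambient temperature) reporting beta-arrestin binding to GPR32 in engineered CHO-K1 cells. Compound treatment lasted 90 min at 37 C, normalized to a DMSO basal control.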
B2AR arrestin ag: agonists recruiting beta-arrestin to human beta2-adrenergic receptor; P07550; HTLA Tango cells, beta-arrestin recruitment, luciferase luminescence, 18 h; Potency, µM (series often up to 46.1 µM), actives largely listed as activators; 44,000 tested, under 10 active;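 also: potency is read from the fitted curve at half-maximal effect; 0% = DMSO and full agonism = EC100 isoproterenol or metaproterenol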
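First, Tango cells carrying beta2-AR and beta-arrestin fusions received compound up to 46 microM. After 18 hr at 37 degrees C, luciferase substrate was added for 15 minutes, then luminescence gave %Activity for curve fitting.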
The depositor's hits bear a star; i = inactive; ? = inconclusive; nt = no result given; ! = not confirmed by another sample; [ ] = dose if it differs, or a comment. Unless noted, calls follow the shape of the dose curve; as a rule, active = well fitted curve in the direction sought with a large enough effect; inconclusive = small, poorly fitted or top-dose-only effect, or another doubt; inactive = no such curve, though single readings can be large; an effect the other way counts as inactive or inconclusive.

SMILES	GALK inh	FH mod	GALC G270D up	TSG101-PTAP inh	DRV1 agonist	B2AR arrestin ag
CCc1ccc(NC(=O)Cn2c(=O)oc3cc(S(=O)(=O)NCc4ccccc4)ccc32)cc1	-3%	-1%	i[11.5 µM]	i	73*	i
C[C@]12CC[C@@H](O[C@@H]3O[C@H](CO)[C@@H](O)[C@H](O)[C@H]3O)C[C@@]1(O)CCC1C2CC[C@]2(C)[C@@H](C3=CC(=O)OC3)CC[C@]12O (stereo not given in full)	nt	-7%[53.3 µM]	nt	nt	nt	nt
N#C/C(=C/c1ccc(O)c(O)c1)C(N)=S	nt	13µM*!	nt	nt	-46	nt
O=c1oc2ccccc2c(O)c1C(CC(O)c1ccc(-c2ccc(Br)cc2)cc1)c1ccccc1 (stereo not given)	nt	?	i	nt	82*	nt
CCCN1CCc2cccc3c2[C@H]1Cc1ccc(O)c(O)c1-3	nt	7.9µM*	nt	nt	4	nt
COC1CC(OC2CCC3(C=O)C(CCC4C3CCC3(C)C(C5=CC(=O)OC5)CCC43O)C2)OC(C)C1O (stereo not given)	nt	8%[53.3 µM]	nt	nt	nt	nt
Cc1cccc(-n2nc(C)c3c2NC(=O)CSC3c2ccccc2Cl)c1 (stereo not given)	2%	-15%	i	i	63*	i
COc1ccc2c(c[n+](C)c3c4cc5c(cc4ccc23)OCO5)c1OC	nt	?	nt	nt	66*	nt
COC(=O)[C@@]1(C)C(=O)C=C[C@]2(C)c3c(O)cc(C(C)C)cc3[C@H](O)[C@@H](OC(C)=O)C12 (stereo not given in full)	nt	-1%[53.3 µM]	nt	nt	nt	nt
COc1ccc2[nH]c(-c3ccccc3)c(CCN(C)C)c2c1	nt	2%	nt	nt	nt	nt
CC[C@H]1C[C@@H]2CC[C@@H](O2)[C@@H](C)C(=O)O[C@H](CC)C[C@H]2CC[C@H](O2)[C@H](C)C(=O)O[C@@H](C)C[C@@H]2CC[C@@H](O2)[C@@H](C)C(=O)O[C@H](CC)C[C@H]2CC[C@H](O2)[C@H](C)C(=O)O1	nt	-3%[20.6 µM]	nt	nt	nt	nt
CCOC(=O)c1ccc(NC(=O)c2sc3nc4c(cc3c2N)N2CCC4CC2)cc1	-2%	4%	14µM*	i	20	i
COc1ccc(Cc2nccc3cc(OC)c(OC)cc23)cc1OC	nt	-1%[53.3 µM]	i	nt	119*!	nt
CC[C@@H](CO)NC(=O)[C@@H]1C=C2c3cccc4c3c(cn4C)C[C@H]2N(C)C1	nt	-2%[53.3 µM]	i	nt	0	nt
CN1C(=O)N(c2ccc(C#N)c(C(F)(F)F)c2)C(=O)[C@]1(CO)c1ccccc1	nt	-2%	nt	nt	nt	nt
Oc1ccc2c3c1O[C@H]1[C@H](N(CCCl)CCCl)CC[C@@]4(O)[C@@H](C2)N(CC2CC2)CC[C@]314	nt	-2%[13.5 µM]	nt	nt	nt	nt
CC(=O)c1ccc(NC(=O)c2sc3nc4c(cc3c2N)N2CCC4CC2)cc1	-1%	-14%	i	i	41	i
Cc1cccc(-c2nc(CN3C(=O)CN=C(c4ccccc4)c4ccccc43)c(C)o2)c1	-3%	-20%	i	i	63*	i
CCN(CC)C(=O)N[C@@H]1C=C2c3cccc4[nH]cc(c34)C[C@@H]2N(C)C1	nt	6%[53.3 µM]	i	nt	64*	nt
N#Cc1cc2c(nc1SCC(=O)Nc1cccc(F)c1)C1CCN2CC1	0%	5%	i	i	68*	?
CCN1C[C@@]2(COC)C3[C@@H](OC)C4[C@H]1C3([C@@H]1C[C@@]3(O)[C@H](OC(=O)c5ccccc5)[C@@H]1[C@]4(OC(C)=O)[C@@H](O)[C@@H]3OC)[C@H](OC)C[C@H]2O	nt	-23%[53.3 µM]	nt	nt	nt	nt
Nc1ccn(CC(CO)OCP(=O)(O)O)c(=O)n1 (stereo not given)	nt	-1%	nt	nt	nt	nt
CN1C[C@H](CNC(=O)OCc2ccccc2)C[C@@H]2c3cccc4c3c(cn4C)C[C@H]21	nt	-24%[53.3 µM]	i	nt	80*!	nt
